Shown are actives, neighbours in structure and some others; about 2.9% of the full set was active somewhere.
CF NFkB block: blocks PAF-induced NF-kB reporter in cystic fibrosis cells; 0.86% of 360,000 active; KKLEB NF-kB-GFP reporter, GFP fluorescence overnight; AID 588850; inhibition, % at 5 µM;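 active = at least 50% inhibition at 5 µM, scaled per plate between neutral and stimulator controls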;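 note: PAF is a Pseudomonas aeruginosa culture filtrate used as stimulus; plate controls were PAF-stimulated DMSO wells for no effect and unstimulated DMSO wells for full effect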
EBV LMP1 NFkB: Epstein-Barr LMP1 NF-kappaB reporter inhibition; inhibition, % at 12.5 µM; 0.69% of 350,000 active; LMP1-induced NF-kappaB luciferase reporter cells, luminescence; in the data active = inhibition above about 41%;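 note: 0% = neutral control wells and 100% = reference inhibitor control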
Peg3 prom inh: inhibitors of Peg3 promoter | HeLa PEG-Prom luciferase reporter, luminescence, overnight | inhibition, % at 20 µM | 1.7% of 360,000 active | AID 588405;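 active = inhibition of at least 50% at 20 µM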
HIF-2a block: HIF-2a inhibition; 0.72% of 360,000 active; inhibition, % at 18.8 µM; 786-0 RCC cells HIF-2a reporter, luciferase luminescence, overnight; AID 624352;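 active = inhibition of the luminescence signal of 40% or more relative to plate controls, in a single-dose primary screen at 18.75 µM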
Shn3 inh set2: inhibitors of Schnurri-3 3'UTR reporter in osteoblasts; inhibition, % at 12.5 µM; 0.52% of 360,000 active; AID 588674; Clone20 osteoblast Shn3 3'UTR firefly luciferase, 24 h;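 active = mean inhibition of at least 75% with every replicate also reaching 75%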;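 note: 0% = median of neutral control wells and 100% = pilot-screen positive control compound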
KKLEB tox: reduces viability of KKLEB cystic fibrosis airway cells | KKLEB CF airway cells viability, ATPlite luminescence, overnight; stronger effect = lower value; cells stimulated with P. aeruginosa culture filtrate | activity change (cytotoxicity), % at 5 µM | 0.36% of 360,000 active;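 active = corrected activity change at or below -50% at 5 µM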
The depositor's hits bear a star; ? = inconclusive; . = not tested or not shown; ! = not confirmed by another sample.

SMILES	CF NFkB block	EBV LMP1 NFkB	Peg3 prom inh	HIF-2a block	Shn3 inh set2	KKLEB tox
Cc1ccc(S(=O)(=O)N2CCN(c3ncnc4sccc34)CC2)cc1	-2	19	26	19	87*	-16
CCC(=O)NC(c1cc(Cl)c2cccnc2c1O)C1CC1 (centres undefined)	2	40*	36	15	78	-10
CC1Cc2cc(/C(O)=C3/C(=O)C(=O)N(CCCn4ccnc4)C3c3ccc(F)cc3)ccc2O1 (centres undefined)	5	-11	-70	-95	-64	-3
COc1ccc2c(c1)C(c1ccc(C)o1)=NNC(c1ccccc1)=N2	5	43*	-23	-19	1	9
CCCCN(C(=O)c1ccc(-n2nc(C)cc2C)cc1)c1c(N)n(CCC)c(=O)[nH]c1=O	10	-5	-6	6	-1	12
COc1ccccc1S(=O)(=O)N(C)C[C@H]1OCc2cnnn2CCCC(=O)N([C@H](C)CO)C[C@@H]1C	-5	0	6	14	-9	-4
O=C(CCN1C(=O)/C(=C/c2ccc(F)cc2)SC1=S)NCCc1ccc(O)cc1	-6	-8	83*	13	-41	0
O=C(NCc1ccccc1)C(c1ccccc1)N(C(=O)c1csnn1)c1ccccc1 (centres undefined)	19	-2	31	18	11	-6
COC(=O)c1[nH]c2ccc(Cl)cc2c1NC(=O)CCN1CCN(C2CCCCC2)CC1	3	1	4	18	-13	-1
N#C/C(=C/c1ccc(N2CCCCCC2)o1)c1cccc(F)c1	-33	-25	-157	-286	95*	-10
CC(C)(C)NC(=O)C1c2ccccc2OCC(=O)N1Cc1ccc2c(c1)OCO2 (centres undefined)	.	.	.	0	.	.
O=C(Oc1cccc(OC(=O)c2ccco2)c1)c1ccco1	-9	1	1	15	1	6
COc1cc(/C=C(/C#N)C(=O)NCCc2c[nH]c3ccccc23)ccc1OCc1ccccc1F	22	2	89*	1	25	-28
O=C(NCC1CCOCC1)c1ccc(OC2CCN(Cc3ccccn3)CC2)cc1	6	58*	8	18	6	2
CCOC(=O)Cc1csc(N/N=C/c2ccc(Cl)cc2)n1	10	49*	-82	35	23	-5
COc1ccc(C2CC(c3ccc4ccccc4c3)=NN2C(=O)CN2CCC(C(N)=O)CC2)cc1 (centres undefined)	10	-23	-162	-227	-40	-12
CC(C)(C)c1nnc(N/N=C/c2cc(Br)ccc2O)n(N)c1=O	24	?	73*	-8	86*	-20
CC(=NNc1nc2ccccc2o1)c1ncccn1	2	58*	-51	-186	84	-14
COc1cccc(-n2nc(C(N)=O)c(O)cc2=O)c1	-5	10	4	10	-11	7
O=c1ccc2ccccc2c2ccccc12	65*	.	103*	95*	60	3
CNC(=S)Nc1ccc2nc(C)c(C)nc2c1	7	50*	-3	-22	-10	6
CCCCn1c(=N)n(CC(O)COc2ccc(C)cc2)c2ccccc21 (centres undefined)	-8	7	72*	0	78	-6
O=C(C[C@H]1C/C=C\CC[C@@H](Cc2ccc(F)cc2)C(=O)O[C@@H](c2ccccc2)CNC1=O)N[C@@H](CO)Cc1ccccc1	-4	5	88*	-1	5	-9
COc1ccccc1-n1ccnc1SCC(=O)NCc1ccco1	-8	-5	9	13	8	10
CCOC(=O)C1=CCN(S(=O)(=O)c2ccc(C)cc2)C1c1ccccc1 (centres undefined)	-5	.	10	-6	-40	-10
SMILES	CF NFkB block	EBV LMP1 NFkB	Peg3 prom inh	HIF-2a block	Shn3 inh set2	KKLEB tox
CCN1CCN(/C=N/c2nc3c(s2)CCCC3)CC1	-1	55*	55*	20	45	4
COc1ccc(N2Cc3ccccc3C2=O)cc1	-12	81*	-156	-141	-7	-6
CCC[C@@H](CN1CCC[C@H]1CN1C(N)=NC[C@@H]1Cc1ccccc1)N1C[C@@H]([C@H](C)CC)N(CCCC2CCCC2)C1=N	23	33	7	3	93*	-19
Cc1c(NC(=O)Nc2ccc(Cl)cc2)c(=O)n(-c2ccccc2)n1C	-5	-15	9	-4	-17	-7
N#CCSc1ccccc1NC(=O)COC(=O)Cc1c[nH]c2ccccc12	17	2	1	-6	-7	-13
CCOC(=O)Nc1ccc2c(c1)N(C(=O)N1CCN(C)CC1)c1ccccc1S2	-18	-4	14	4	-11	-11
O=[N+]([O-])c1ccc(Cl)cc1C=NNc1ccccn1	-25	-4	-7	-9	-14	3
COc1cccc(CNc2ncnc3ccc(-c4c(C)noc4C)cc23)c1	11	?	-38	-24	45	-33
CCOc1ccccc1NC(=O)c1cc(-c2cc(OC)c(OC)c(OC)c2)nc2ccccc12	-8	9	45	12	-2	-8
C[C@@H]1O[C@@H]1P(=O)(O)O	-13	75*	3	-2	9	-3
Cc1ccnc(N/C=C(/NC(=O)c2ccccc2)C(=O)NN)n1	5	5	3	7	2	6
NC(=O)CSc1oc(-c2ccco2)nc1S(=O)(=O)c1ccc(Br)cc1	7	-4	13	15	11	3
CCCc1c(C(=O)Nc2ccc(C(F)(F)F)cc2)cnn1-c1ccccc1	-14	62*	0	-25	8	-1
COc1cc(C(=O)N/N=C(\C)c2ccccn2)cc(OC)c1OC	-1	13	58*	-3	-3	15
CC(C)(C)c1ccc(C(=O)NC(=S)NNC(=O)c2cccs2)cc1	58*	-4	-54	-92	-9	-40
CCOc1ccc(N(CC(=O)NCC2CCCO2)C(=O)CCC(=O)Nc2nccs2)cc1 (centres undefined)	-8	-15	7	3	-12	8
O=C(Nc1cccc2ncccc12)c1cc2ccccc2o1	-16	0	-25	-19	-4	1
CCOC(=O)C1=NOC(CNc2ncc(C(F)(F)F)cc2Cl)C1 (centres undefined)	-5	1	0	2	-3	-5
CC(=O)c1ccc(S(=O)(=O)N2CCN(C(=O)c3cccc(S(=O)(=O)N4CC(C)OC(C)C4)c3)CC2)cc1 (centres undefined)	-2	-6	16	5	6	2
CN1CCN(CCNC(=O)Cn2c(=O)c3cccn3c3ccc(F)cc32)CC1	-7	5	9	1	-16	-4
CC(C)(C)C1=CC(=O)C(=O)C(C(C)(C)C)=C1	40	5	73*	42*	-3	-13
CC(=O)c1ccc(Nc2nc(C)cc(C)n2)cc1	-13	80*	-185	-234	-14	-2
